From PubChem BioAssay (NCI)
Where “and” joins values, the source holds several entries; their conditions need not be identical. Equal values may be shown once. The panel holds about 79,000 compounds, 15% with a hit somewhere; the sample as a whole holds those more often. The source holds several records for some structures; these can differ, active in one and inactive in another. Calls of active or inactive are those of the source. Rule as the data show it: active = growth inhibition above about 70%; inactive = the rest.

test: NCI Yeast Anticancer Drug Screen. Data for the bub3 strain (AID 167); conditions: S. cerevisiae bub3 mutant strain, at 5.0 µM (retest, dose inferred, filed as 0.5), stronger effect = higher value
Procedure, shortened: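 In this screen, a yeast mutant lacking normal mitotic checkpoint function is challenged with compound. Relative growth versus vehicle gives the inhibition value.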

| Structure (SMILES) | growth inhibition |
| --- | --- |
| O=c1[nH]cnc2[nH]cc(CN3CCCCC3)c12 | 12% (inactive) |
| NCCBr | -25% (inactive) |
| CSc1ncc(COP(=S)(OCc2cnc(SC)nc2N)OCc2cnc(SC)nc2N)c(N)n1 | -1% (inactive) |
| O=[N+]([O-])c1ccc(O)c(Cl)c1 | -5% (inactive) |
| CCN(CC)CC(=O)c1ccc2c(ccc3ccccc32)c1 | 8% (inactive) |
| Cc1ccc([C@H]2N[C@@H]2c2ccccn2)cc1 | -4% (inactive) |
| CCC1(C2=CCCCC2)C(=O)NC(=S)NC1=O | 4% (inactive) |
| Cn1cnc(C(=N)[Se])c1N | 51% (inactive) |
| CCOC(=O)NC(=S)[S][Sb]([S]C(=S)NC(=O)OCC)[S]c1nc2ccc(N=Nc3ccc(NS(=O)(=O)c4ccc(NC(=O)C(N5CC5)(N5CC5)N5CC5)cc4)cc3)cc2s1 | 24% (inactive) |
| COc1ccccc1/C=C(/C)[N+](=O)[O-] | 34% (inactive) and 27% (inactive) |
| O=c1oc2ccccc2c(O)c1C(c1ccc(OCc2ccccc2)cc1)c1c(O)c2ccccc2oc1=O | 7% (inactive) |
| COc1cc(N(CCCl)CCCl)ccc1C=Nc1cccc(Cl)c1 | 0% (inactive) |
| O=[N+]([O-])c1cc2c([N+](=O)[O-])cccc2o1 | 7% (inactive) |
| ClCCN(CCCl)c1ccc(C2N(Cc3ccc(N(CCCl)CCCl)cc3Cl)CCCN2Cc2ccc(N(CCCl)CCCl)cc2Cl)cc1 | 1% (inactive) |
| CCN(Cc1ccccc1)CC(O)c1ccc(Cl)c(Cl)c1 (centres undefined) | 0% (inactive) |
| FC1(F)C(Cl)=[C]([Hg][C]2=C(Cl)C(F)(F)C(F)(F)C(F)(F)C2(F)F)C(F)(F)C(F)(F)C1(F)F | 69% (inactive) |
| CCn1c(O)c(C(=O)NC(C)c2ccc([N+](=O)[O-])cc2)c(=O)n(CC)c1=S (centres undefined) | 9% (inactive) |
| CC(=O)[O][Hg][c]1ccccc1N | 99% (active) |
| CCC[CH2][Sn]1([CH2]CCC)[O]Cc2nc(C)ccc2[O]1 | 33% (inactive) |
| CCCCCCCCCCCCC(=O)[O][Hg][c]1ccccc1 | 99% (active) |

| Structure (SMILES) | growth inhibition |
| --- | --- |
| CN(C)CC1CC2C3CC=C4CC(O)CCC4(C)C3CCC2(C)C1=O (centres undefined) | -23% (inactive) |
| CC(=O)O.CC(=O)[O-].CC(=O)[O-].[Co+3].[NH-]CC[NH-].[NH-]CC[NH-] | 38% (inactive) |
| Nc1nc(CCl)cs1 | -4% (inactive) |
| CC1=CCC2(C)C3CCC4(C)C(O)CCC4C3CCC2(C)C1 (centres undefined) | -25% (inactive) |
| CC1CCC2(NC1)OC1CC3C4CC=C5CC(O)CCC5(C)C4CCC3(C)C1C2C (centres undefined) | 93% (active) and 39% (inactive) |
| CCN1CCC(O)(c2ccc(Cl)c(Cl)c2)C(C(=O)c2ccc(Cl)c(Cl)c2)C1 (centres undefined) | 71% (active) |
| O=C(c1ccccc1)c1c(CC(O)c2ccccn2)n(C(=O)c2ccccc2)c2ccccc12 (centres undefined) | -10% (inactive) |
| CC(O[Si](c1ccccc1)(c1ccccc1)C(C)(C)C)[C@H](NC(=O)OC(C)(C)C)C(=O)O (some centres undefined) | -9% (inactive) |
| CC(C)=CC1CC(C)C2(CCC3(C)CC4C(C(=O)CC4(C)O)/C(C=O)=C\CC32)O1 (centres undefined) | 99% (active) |
| CC(=O)O[C@H]1C[C@@H]2OC3C=C(C)CCC3(C)[C@@]1(C)[C@@]21CO1 (some centres undefined) | 99% (active) |
| O=C1NC(=O)C([N+](=O)[O-])C(=O)N1 | 15% (inactive) |
| N#C[S-].[Nd+3].c1ccc(-c2ccccn2)nc1.c1ccc(-c2ccccn2)nc1.c1ccc(-c2ccccn2)nc1 | 62% (inactive) |
| CC(=O)Nc1ccccc1[As](O[As](c1ccccc1)c1ccccc1NC(C)=O)c1ccccc1 (centres undefined) | 11% (inactive) |
| Oc1cccc[c]1[Hg][Cl] | 99% (active) |
| Nc1nc(N)c(-c2ccc(Cl)c(Cl)c2)c(CCc2ccc(CNC(=O)Nc3ccc(S(=O)(=O)F)cc3)cc2)n1 | -1% (inactive) |
| C1CC[N-]CC1.CC(=N\O)/C(C)=N/O.CC(=N\O)/C(C)=N/O.OC1[CH-]CCCC1.[Co+2] | 13% (inactive) |
| CC(=O)OC1C2(CC3N4C(=O)C5(CO)SSC4(CC31O)C(=O)N5C)OC(C)C(C)(C)C2=O (centres undefined) | 71% (active) |
| C[C@H]1C/C=C/[C@H]2[C@@H]3O[C@]3(C)[C@@H](C)[C@H]3[C@H](Cc4ccccc4)NC(=O)[C@]32OC(=O)O/C=C/[C@@](C)(O)C1=O | 28% (inactive) |
| C1CC[N-]CC1.[Cl][Au]([Cl])[Cl] | 25% (inactive) |
